# Experimental data published in the supplement of paper PMC10037445.
# The full ranking holds about 2,900 compounds; the median of “IRF Lucia reporter activity, fold change vs agonist alone” is about 0.9, and the highest 2% start at about 2.8. This is one part of a sample in which the highest values are shown more often than they occur.
# Assays:
# [1] = system: RAW-Dual; test: IRF Lucia reporter activity, fold change vs agonist alone; cytotoxicity flag (confluency mask): not cytotoxic; higher = enhanced IRF activity
# Method in brief: (§1)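 Supernatant from RAW-Dual macrophages was read after 20 hours for IRF by QuantiLuc luminescence and for NF-κB by QuantiBlue absorbance at 620 nm. The cells (50,000 cells/well in DMEM, 384-well plates, 37 °C, 5% CO2) had received 50 nL of library stock by pin tool and, 1 h later, a PRR agonist. Reporter activity is expressed relative to agonist-alone wells as fold change, and wells were flagged cytotoxic if IncuCyte confluency was under 70% of agonist controls in both mask sets.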
# [2] = system: RAW-Dual; test: IRF Lucia reporter activity, fold change vs agonist alone; higher = enhanced IRF activity; details: cytotoxicity flag (confluency mask): not cytotoxic, agonist: MPLA (TLR4) […]
# Method in brief: as §1
# [3] = agonist: 3'3'-cGAMP (STING) 10 ug/mL
# [4] = library stock concentration (final ~1000-fold dilution): 10 mM
smiles,measurement,setting,value
O=c1cc(-c2cccc3c2Sc2ccccc2S3)oc(N2CCOCC2)c1 (library stock concentration (final ~1000-fold dilution): 10 mM),IRF Lucia reporter activity,[1]; [3],0.647
same,IRF Lucia reporter activity,[1]; agonist: LPS (TLR4) 0.1 ug/mL,5.22
O=c1cc(N2CCOCC2)oc2c1ccc1ccccc12,IRF Lucia reporter activity,[2]; library stock concentration (final ~1000-fold dilution): 2 mM,1.15
O=c1cc(N2CCOCC2)oc2c(-c3ccc4c(c3)OCCO4)csc12 (library stock concentration (final ~1000-fold dilution): 10 mM),IRF Lucia reporter activity,[1]; [3],0.12
same,IRF Lucia reporter activity,[1]; agonist: LPS (TLR4) 0.1 ug/mL,0.269
O=c1cc(-c2cccc3c2Sc2ccccc2S3)oc(N2CCOCC2)c1,IRF Lucia reporter activity,[2]; [4],6.25
CC1CN(CC(=O)Nc2ccc3c(c2)Cc2cccc(-c4cc(=O)cc(N5CCOCC5)o4)c2S3)CC(C)O1 (configuration not stated),IRF Lucia reporter activity,[2]; [4],5.96
CC1(c2cc(-c3cncnc3)c(F)cc2F)CCSC(N)=N1 (configuration not stated) (library stock concentration (final ~1000-fold dilution): 10 mM),IRF Lucia reporter activity,[1]; [3],0.823
same,IRF Lucia reporter activity,[1]; agonist: LPS (TLR4) 0.1 ug/mL,0.805
CC1(c2cc(-c3cncnc3)c(F)cc2F)CCSC(N)=N1 (configuration not stated),IRF Lucia reporter activity,[2]; [4],0.717
CCC(C)Nc1cc(C(=O)NC2CC3CCC(C2)N3c2ccc(C(=O)C3CC3)cn2)c(C)cc1C(N)=O (configuration not stated) (library stock concentration (final ~1000-fold dilution): 10 mM),IRF Lucia reporter activity,[1]; [3],0.482
same,IRF Lucia reporter activity,[1]; agonist: LPS (TLR4) 0.1 ug/mL,0.924
CCC(C)Nc1cc(C(=O)NC2CC3CCC(C2)N3c2ccc(C(=O)C3CC3)cn2)c(C)cc1C(N)=O (configuration not stated),IRF Lucia reporter activity,[2]; [4],0.838
C[N+]1(C)C2CCC1CC(OC(=O)C(O)c1ccccc1)C2 (configuration not stated),IRF Lucia reporter activity,[2]; [4],0.953
N#Cc1ccc2[nH]c(O)c(-c3ccc(CN4CCOCC4)cn3)c2c1 (library stock concentration (final ~1000-fold dilution): 10 mM),IRF Lucia reporter activity,[1]; [3],0.996
same,IRF Lucia reporter activity,[1]; agonist: LPS (TLR4) 0.1 ug/mL,0.903
CCn1c(=O)c(-c2cc(NC(=O)Nc3ccccc3)c(F)cc2Br)cc2cnc(NC)cc21 (library stock concentration (final ~1000-fold dilution): 10 mM),IRF Lucia reporter activity,[1]; [3],0.671
same,IRF Lucia reporter activity,[1]; agonist: LPS (TLR4) 0.1 ug/mL,0.268
N#Cc1cccc(-c2c[nH]c3ncnc(N4CCOCC4)c23)c1 (library stock concentration (final ~1000-fold dilution): 10 mM),IRF Lucia reporter activity,[1]; [3],0.11
same,IRF Lucia reporter activity,[1]; agonist: LPS (TLR4) 0.1 ug/mL,0.291
COC(=O)C(CC(C)C)NC(=O)c1ccc(NCC(N)CS)cc1-c1cccc2ccccc12.O=C(O)C(F)(F)F (configuration not stated),IRF Lucia reporter activity,[2]; [4],0.882
NC1C(O)OC(CO)C(O)C1O (configuration not stated) (library stock concentration (final ~1000-fold dilution): 10 mM),IRF Lucia reporter activity,[1]; [3],0.143
same,IRF Lucia reporter activity,[1]; agonist: LPS (TLR4) 0.1 ug/mL,0.267
CCS(=O)(=O)O.COC(=O)c1ccc2c(c1)NC(=O)/C2=C(\Nc1ccc(N(C)C(=O)CN2CCN(C)CC2)cc1)c1ccccc1 (library stock concentration (final ~1000-fold dilution): 10 mM),IRF Lucia reporter activity,[1]; [3],0.0841
same,IRF Lucia reporter activity,[1]; agonist: LPS (TLR4) 0.1 ug/mL,0.246
O=C(Nc1ccc(OC(F)(F)Cl)cc1)c1cnc(N2CCC(O)C2)c(-c2ccn[nH]2)c1 (configuration not stated) (library stock concentration (final ~1000-fold dilution): 10 mM),IRF Lucia reporter activity,[1]; [3],0.296
same,IRF Lucia reporter activity,[1]; agonist: LPS (TLR4) 0.1 ug/mL,1.27
C[N+]1(C)C2CCC1CC(OC(=O)C(O)c1ccccc1)C2 (configuration not stated) (library stock concentration (final ~1000-fold dilution): 10 mM),IRF Lucia reporter activity,[1]; [3],1.01
same,IRF Lucia reporter activity,[1]; agonist: LPS (TLR4) 0.1 ug/mL,1.29
Cc1ccc(Nc2nccc(N(C)c3ccc4c(C)n(C)nc4c3)n2)cc1S(N)(=O)=O.Cl,IRF Lucia reporter activity,[2]; [4],0.646
CCS(=O)(=O)O.COC(=O)c1ccc2c(c1)NC(=O)/C2=C(\Nc1ccc(N(C)C(=O)CN2CCN(C)CC2)cc1)c1ccccc1,IRF Lucia reporter activity,[2]; [4],0.215
N#Cc1ccc2[nH]c(O)c(-c3ccc(CN4CCOCC4)cn3)c2c1,IRF Lucia reporter activity,[2]; [4],1.01
N#Cc1ccc(-c2c(-c3ncn[nH]3)sc(N3CCOCC3)c2C#N)c(F)c1 (library stock concentration (final ~1000-fold dilution): 10 mM),IRF Lucia reporter activity,[1]; [3],0.455
same,IRF Lucia reporter activity,[1]; agonist: LPS (TLR4) 0.1 ug/mL,10.2
Cc1nnc(NC(=O)c2nc(S(=O)(=O)Cc3ccc(F)cc3)ncc2Cl)s1 (library stock concentration (final ~1000-fold dilution): 10 mM),IRF Lucia reporter activity,[1]; [3],0.0452
same,IRF Lucia reporter activity,[1]; agonist: LPS (TLR4) 0.1 ug/mL,0.308
COC(=O)C(CC(C)C)NC(=O)c1ccc(NCC(N)CS)cc1-c1cccc2ccccc12.O=C(O)C(F)(F)F (configuration not stated) (library stock concentration (final ~1000-fold dilution): 10 mM),IRF Lucia reporter activity,[1]; [3],0.0714
same,IRF Lucia reporter activity,[1]; agonist: LPS (TLR4) 0.1 ug/mL,0.736
Cc1ccc(Nc2nccc(N(C)c3ccc4c(C)n(C)nc4c3)n2)cc1S(N)(=O)=O.Cl (library stock concentration (final ~1000-fold dilution): 10 mM),IRF Lucia reporter activity,[1]; [3],0.0722
same,IRF Lucia reporter activity,[1]; agonist: LPS (TLR4) 0.1 ug/mL,0.446
CC(C)=CCC[C@](C)(O[C@@H]1O[C@H](CO)[C@@H](O)C(O)[C@H]1O)[C@H]1CC[C@]2(C)[C@H]1[C@H](O)CC1[C@@]3(C)CC[C@H](O)C(C)(C)[C@@H]3[C@@H](O[C@@H]3O[C@H](CO)[C@@H](O)[C@H](O)[C@H]3O[C@@H]3O[C@@H](C)[C@H](O)[C@@H](O)[C@H]3O)C[C@]12C (some centres not stated) (library stock concentration (final ~1000-fold dilution): 10 mM),IRF Lucia reporter activity,[1]; [3],1.16
same,IRF Lucia reporter activity,[1]; agonist: LPS (TLR4) 0.1 ug/mL,1.03
